Data on 13 compounds can be found in PubChem BioAssay (NCI).

Each structure is given as a SMILES string. The panel holds about 83,000 compounds, 20% with a hit somewhere; the sample as a whole holds those more often.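 Percent growth is the endpoint: 0 to 100 indicates growth inhibition (40 means 60% inhibition), 0 means no net growth, and negative values indicate cell death.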 Values without a mark were called inactive. Calls of active or inactive are those of the source. How the source made its calls: active means growth percent below 10; inactive means the rest.

Common to all, as to test: NCI-60 one-dose screen, 48 h (100 = growth as untreated, 0 = no growth, -100 = all killed)
What all share (conditions): 10 µM unless noted

The test system of assay [1] is T-47D breast.
The test system of assay [2] is BT-549 breast.
For assay [3], the system named is MDA-MB-435 melanoma.
For assay [4], the system named is SW-620 colon.
In assay [5] the test system is MCF7 breast.
Assay [6] has as its system HCT-116 colon.
For assay [7], the system named is HCC-2998 colon.
Assay [8] has as its system KM12 colon.

Regarding `COc1cccc(/C=N/NC(=O)c2ccccc2Nc2ccnc(C(F)(F)F)c2)c1O`, the growth in assay [1] is 17.6%; in assay [2] it was 25.8%; in assay [3], 31.9%; in assay [4] it was 31.9%; in assay [5] it was 3.13% (active); in assay [6], 12.8%. In addition, the growth in assay [7] was 51.2%; in assay [8], 38.8%.

As for `CC(=O)OCCC/C(=C/c1cc2ccccc2c2ccccc12)[N+](=O)[O-]`, the growth in assay [1] was -66.7% (active); in assay [2], -50% (active); in assay [3], -36.2% (active); in assay [4], -88.2% (active); in assay [5], -87.8% (active); in assay [6] it was -100% (active). The results for the growth in assay [7] and in assay [8] were -99.5% (active) and -99.2% (active), respectively.

`Cn1c(O)c(N=NC(=O)c2cc(-c3ccccc3)on2)c2ccccc21`: the growth was 101% in assay [1]; 103% in assay [2]; 95.3% in assay [3]; 105% in assay [4]; 77.5% in assay [5]; 98.9% in assay [6]. Besides, the growth in assay [7] is 102%; in assay [8], 101%.

As to `CS(=O)(=O)c1ccc(-n2nc(-c3ccc(Br)cc3)c3ccccc3c2=O)cc1`, the growth in assay [1] was 86.5%; in assay [2], 91.1%; in assay [3] it was 103%; in assay [4], 104%; in assay [5] it was 85.9%; in assay [6], 96.7%. The growth in assay [7] is 98%; in assay [8], 102%.

For the compound `NNCCc1ccc(NC(=O)CCCc2ccc(/C=C/C(=O)NO)cc2)cc1`, the growth in assay [1] was -5.44% (active); in assay [2], 44.9%; in assay [3], 66%; in assay [4], 43.3%; in assay [5], 30.8%; in assay [6] it was 35.3%. Further, the results for the growth in assay [7] and in assay [8] were 95.5% and 57.1%, respectively.

Turning to `O=C(N/N=C/c1ccccc1O)c1ccccc1Nc1ccnc(C(F)(F)F)c1`, the growth was 19.4% in assay [1]; 30.1% in assay [2]; 32.4% in assay [3]; 35% in assay [4]; 8.24% (active) in assay [5]; 14.4% in assay [6]. Also, the growth in assay [7] was 46%; in assay [8], 32.4%.

As to `CCOC(=O)c1sc2nc(-c3cccc(OC)c3)nc(N3CCOCC3)c2c1C`, the growth in assay [1] was 92.8%; in assay [2] it was 94.9%; in assay [3], 96.9%; in assay [4], 110%; in assay [5] it was 90.4%; in assay [6] it was 96.6%. For the same compound, the growth in assay [7] is 99.6%; in assay [8], 97.5%.

`COc1cc2nc(N3CCCC3)nc(NCc3ccccc3)c2cc1OC`: the growth is 7.79% (active) in assay [1]; 70.5% in assay [2]; 6.99% (active) in assay [3]; 55.9% in assay [4]; 29.4% in assay [5]; 28.2% in assay [6]. For the same compound, the growth is 55.4% in assay [7] and 96.3% in assay [8].

As to `COc1cc2c(cc1-c1c(C)noc1C)ncc1nc(C3CCOCC3)n([C@@H](C)COC(F)F)c12`, the growth in assay [1] is 38.1%; in assay [2], 64.1%; in assay [3] it was 39.7%; in assay [4] it was 63.4%; in assay [5], 18.4%; in assay [6], 30.5%. Further, the growth was 43.3% in assay [7] and 48.8% in assay [8].

Turning to `Cc1cc(N2CCN(c3ccnc4cc(Cl)ccc34)CC2)nc(NC2CCCCC2)n1`, the growth was 7.8% (active) in assay [1]; 51.9% in assay [2]; -6.47% (active) in assay [3]; 14.9% in assay [4]; 12.8% in assay [5]; 3.19% (active) in assay [6]. The results for the growth in assay [7] and in assay [8] were 18.2% and 30.1%, respectively.

Take `O=C(Cn1cccc(Nc2ccccc2)c1=O)Nc1ccccc1`: the growth in assay [1] was 93.9%; in assay [2], 106%; in assay [3], 97.3%; in assay [4], 102%; in assay [5] it was 96.1%; in assay [6], 98.6%. Further, the growth in assay [7] was 109%; in assay [8], 110%.

With `O=S(=O)(Nc1ccc(OC(F)F)cc1)c1ccc(-c2cnc(C3CC3)o2)cc1`, the growth in assay [1] is 48.3%; in assay [2], 63.4%; in assay [3] it was 8.1% (active); in assay [4] it was 35.2%; in assay [5], 39.1%; in assay [6] it was 65.4%. Further, the growth is 80.5% in assay [7] and 74.1% in assay [8].

For the compound `C=C(C)[C@@H]1CC[C@]2(C(N)=O)CC[C@]3(C)[C@H](CC[C@@H]4[C@@]5(C)C/C(=C/c6ccco6)C(=O)C(C)(C)[C@@H]5CC[C@]43C)[C@@H]12`, the growth in assay [1] is 80%; in assay [2], 108%; in assay [3], 98%; in assay [4], 105%; in assay [5], 79.8%; in assay [6] it was 83.3%. Also, the growth is 117% in assay [7] and 97.6% in assay [8].
